Test results as given in PubChem BioAssay (EPA / NIEHS).
Inconclusive results are not listed. Active and inactive are the calls of the source. The calls were made as follows, unless noted: active = hit-call score of the fitted dose curve at least 0.9, where 1 is the maximum; inconclusive = response in the unintended direction; inactive = score below 0.9.

Experiments:
[1] = ATG_TAL_CIS: Attagene CIS-FACTORIAL HepG2 Assay for human TAL Basal Promoter (AID 2282966; active = hit-call score of the fitted dose curve at least 0.9, where 1 is the maximum; inactive = score below 0.9;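 also: background control endpoint measuring basal TAL promoter reporter mRNA not a specific factor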); settings: HepG2 Attagene cis-factorial TAL promoter reporter; actives raise or lower the signal
Method in brief: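 Steps: transfect HepG2 with multiple reporter transcription units; dose 24 h; isolate RNA, reverse-transcribe, PCR-amplify, label with 6-FAM, digest with HpaI; resolve by capillary electrophoresis. Bidirectional fitting against DMSO baseline.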

[2] = ATG_TGFb_CIS: Attagene CIS-FACTORIAL HepG2 Assay for human Transforming Growth Factor (TGF) (AID 2282967; active = hit-call score of the fitted dose curve at least 0.9, where 1 is the maximum; inactive = score below 0.9); settings: HepG2 Attagene CIS TGFb reporter, mRNA transcription; actives raise or lower the signal
Method in brief: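 HepG2 cells transiently transfected with cis-promoter-driven multiplexed reporter units; 24 h compound exposure. Reporter mRNA measured by RT-PCR, 6-FAM labeling, HpaI digestion and capillary electrophoresis; bidirectional fit versus DMSO baseline.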

[3] = ATG_VDRE_CIS: Attagene CIS-FACTORIAL HepG2 Assay for human Vitamin D Receptor Element (VDRE) (AID 2282968; active = hit-call score of the fitted dose curve at least 0.9, where 1 is the maximum; inactive = score below 0.9); settings: HepG2 VDRE cis-reporter transcription, actives raise or lower the signal
Method in brief: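 HepG2 cells transiently transfected with cis-element reporter units, dosed 24 h; reporter mRNA measured by RT-PCR, 6-FAM labeling, HpaI digestion and capillary electrophoresis. Activity fitted bidirectionally against DMSO baseline.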

[4] = molecular target: Estrogen receptor (Homo sapiens) (UniProt P03372); assay: ATG_ERa_TRANS: Attagene TRANS-FACTORIAL HepG2 Assay for human Estrogen Receptor alpha (ERa) (AID 2282970); settings: HepG2 Attagene TRANS ERa GAL4 reporter, mRNA
Method in brief: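 Multiplexed cell-based reporter format in HepG2: chimeric ERa-Gal4 protein drives GAL4-UAS reporter transcription. Fluorescent reporter mRNA quantified by capillary electrophoresis 24 hours after dosing; endpoint fitted as signal gain against DMSO.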

[5] = molecular target: X-box-binding protein 1 (Homo sapiens) (UniProt P17861); assay: ATG_Xbp1_CIS: Attagene CIS-FACTORIAL HepG2 Assay for human X-box Binding Protein 1 (XBP1) (AID 2282972; active = hit-call score of the fitted dose curve at least 0.9, where 1 is the maximum; inactive = score below 0.9); settings: HepG2 XBP1 cis-element reporter, Attagene multiplex; actives raise or lower the signal
Method in brief: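 HepG2 cells transiently transfected with cis-regulated multiple reporter transcription units; endogenous transcription factor activity measured 24 hours after chemical dosing. Reporter mRNA quantified by RT-PCR, 6-FAM primer extension, HpaI digestion and capillary electrophoresis; bidirectional fitting versus DMSO.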

[6] = ATG_M_19_TRANS: Attagene TRANS-FACTORIAL HepG2 Assay for M19 Transcription Factor (Internal Marker) (AID 2282974); settings: HepG2 Attagene TRANS-FACTORIAL M19 internal marker reporter
Method in brief: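 Gain-of-signal in reporter mRNA, relative to DMSO, was scored from capillary electrophoresis fluorescence. HepG2 cells carried transiently transfected multiple reporter transcription units and were incubated with test chemicals for 24 h.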

[7] = molecular target: Oxysterols receptor LXR-beta (Homo sapiens) (UniProt P55055); assay: ATG_LXRb_TRANS: Attagene TRANS-FACTORIAL HepG2 Assay for human Liver X Receptor beta (LXRb) (AID 2282981); settings: HepG2 Attagene TRANS GAL4-LXRb reporter, mRNA
Method in brief: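 HepG2 cells transiently transfected with multiple reporter transcription units carrying chimeric NR-Gal4 proteins acting on GAL4-UAS reporters; compound exposure 24 h. Reporter mRNA quantified by RT-PCR, 6-FAM labelling, HpaI digestion and capillary electrophoresis; gain of signal versus DMSO.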

[8] = molecular target: Hepatocyte nuclear factor 4-alpha (Homo sapiens) (UniProt P41235); assay: ATG_HNF4a_TRANS: Attagene TRANS-FACTORIAL HepG2 Assay for human Hepatocyte Nuclear Factor 4 alpha (HNF4a) (AID 2282982); settings: HepG2 HNF4a transactivation reporter, mRNA readout
Method in brief: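 HepG2 cells transiently transfected with multiplexed GAL4-UAS reporter units responsive to chimeric NR-GAL4 proteins; compound exposure 24 h. Reporter mRNA quantified by RT-PCR, 6-FAM labelling, HpaI digestion and capillary electrophoresis; gain of signal versus DMSO baseline.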

[9] = ATG_M_06_TRANS: Attagene TRANS-FACTORIAL HepG2 Assay for M06 Transcription Factor (Internal Marker) (AID 2282983); settings: HepG2 Attagene TRANS M06 internal marker reporter;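 also: reporter transcript level by RT-PCR then capillary electrophoresis fluorescence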
Method in brief: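 Internal-marker background readout from a multiplexed TRANS reporter system in HepG2; 24 h dosing; mRNA induction quantified by RT-PCR plus capillary electrophoresis fluorescence; DMSO as negative control and baseline.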

[10] = molecular target: Nuclear receptor subfamily 4 group A member 2 (Homo sapiens) (UniProt P43354); assay: ATG_NURR1_TRANS: Attagene TRANS-FACTORIAL HepG2 Assay for human Nuclear Receptor Related Protein 1 (NURR1) (AID 2282985); settings: HepG2 Attagene TRANS reporter, mRNA readout
Method in brief: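 HepG2 cells transiently transfected with GAL4-UAS reporter units and chimeric NR-Gal4 constructs; chemical exposure 24 h. Reporter mRNA quantified by RT-PCR, fluorescent labelling and capillary electrophoresis; gain of signal fitted relative to DMSO baseline.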

[11] = molecular target: Transcriptional activator Myb (Homo sapiens) (UniProt P10242); assay: ATG_Myb_CIS: Attagene CIS-FACTORIAL HepG2 Assay for human Myeloblastosis (Myb) Proto-Oncogene Transcription Factor (AID 2282986; active = hit-call score of the fitted dose curve at least 0.9, where 1 is the maximum; inactive = score below 0.9); settings: HepG2 Attagene CIS-FACTORIAL Myb reporter transcription; actives raise or lower the signal
Method in brief: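 Multiplexed cis-reporter system in HepG2: transient transfection, 24 h treatment, mRNA readout by RT-PCR and capillary electrophoresis. Both increases and decreases are scored versus DMSO negative control.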

[12] = molecular target: Nuclear respiratory factor 1 (Homo sapiens) (UniProt Q16656); assay: ATG_NRF1_CIS: Attagene CIS-FACTORIAL HepG2 Assay for human Nuclear Respiratory Factor 1 (NRF1) Orphan Gene (AID 2282987; active = hit-call score of the fitted dose curve at least 0.9, where 1 is the maximum; inactive = score below 0.9); settings: HepG2 NRF1 cis-element reporter, Attagene multiplex; actives raise or lower the signal
Method in brief: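 Endogenous factor activity was captured via cis-element-driven reporter transcripts in HepG2 cells. Following 24 h chemical treatment, transcripts were quantified by RT-PCR and capillary electrophoresis.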

[13] = molecular target: Glucocorticoid receptor (Homo sapiens) (UniProt P04150); assay: ATG_GR_TRANS: Attagene TRANS-FACTORIAL HepG2 Assay for human Glucocorticoid Receptor (GR) (AID 2282978); settings: HepG2 Attagene TRANS GR reporter, mRNA transcription;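 also: activators score as hits since higher reporter transcript over DMSO is fitted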
Method in brief: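 HepG2 transient transfection, multiple reporter units, GAL4-UAS under NR-GAL4 chimera control. 24 h treatment. Reporter mRNA by RT-PCR/CE fluorescence, DMSO as negative control.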

[14] = molecular target: Bile acid receptor (Homo sapiens) (UniProt Q96RI1); assay: ATG_FXR_TRANS: Attagene TRANS-FACTORIAL HepG2 Assay for Farnesoid X Receptor (FXR) (AID 2282979); settings: HepG2 Attagene TRANS FXR-GAL4 reporter transcription;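 also: hits raise reporter mRNA above DMSO so AC50 marks FXR activation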
Method in brief: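 After 24 h chemical treatment of transfected HepG2 cells, GAL4-UAS reporter transcripts driven by an exogenous FXR-GAL4 fusion were measured by RT-PCR and capillary electrophoresis. Increases over DMSO were fitted.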

[15] = ATG_M_32_TRANS: Attagene TRANS-FACTORIAL HepG2 Assay for M32 Transcription Factor (Internal Marker) (AID 2282984); settings: HepG2 Attagene TRANS M32 internal marker reporter;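 also: transcript level of a background control reporter unit measured by RT-PCR and capillary electrophoresis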
Method in brief: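 HepG2 cells transiently transfected with multiple GAL4-UAS reporter transcription units, dosed for 24 hours; reporter mRNA quantified by RT-PCR, 6-FAM primer extension, HpaI digestion and capillary electrophoresis. Gain-of-signal fitted versus DMSO baseline; internal background-control marker.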

[16] = ATG_GAL4_TRANS: Attagene TRANS-FACTORIAL HepG2 Assay for GAL4 (Internal Marker) (AID 2282976); settings: HepG2 Attagene TRANS GAL4 internal marker reporter
Method in brief: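 Liver HepG2 line bearing multiplexed GAL4-UAS reporter constructs; 24 h chemical treatment. Transcripts were quantified as fluorescent fragments on capillary electrophoresis after RT-PCR and HpaI cut, with activity fitted upward from DMSO.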

[17] = molecular target: Oxysterols receptor LXR-alpha (Homo sapiens) (UniProt Q13133); assay: ATG_LXRa_TRANS: Attagene TRANS-FACTORIAL HepG2 Assay for human Liver X Receptor alpha (LXRa) (AID 2282980); settings: HepG2 Attagene TRANS reporter, LXRa transactivation
Method in brief: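 In this multiplexed TRANS system, compounds act on HepG2 cells carrying GAL4-UAS reporter units and a receptor-GAL4 fusion for 24 h. Induced reporter RNA is amplified, fluorescently labelled and sized by capillary electrophoresis, with DMSO as baseline.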

[18] = molecular target: Estrogen-related receptor gamma (Homo sapiens) (UniProt P62508); assay: ATG_ERRg_TRANS: Attagene TRANS-FACTORIAL HepG2 Assay for human Estrogen-Related Receptor gamma (ERRg) (AID 2282977); settings: HepG2 Attagene TRANS reporter, ERRg transactivation;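 also: hits increase reporter signal over DMSO so potencies reflect activators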
Method in brief: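 Transient HepG2 transfectants, 24 h compound exposure, GAL4-UAS reporter mRNA by RT-PCR/6-FAM labelling/capillary electrophoresis; positive direction vs DMSO.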

[19] = molecular target: Steroid hormone receptor ERR1 (Homo sapiens) (UniProt P11474); assay: ATG_ERRa_TRANS: Attagene TRANS-FACTORIAL HepG2 Assay for human Estrogen-Related Receptor alpha (ERRa) (AID 2282971); settings: HepG2 Attagene TRANS reporter, ERRa transactivation
Method in brief: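 Signal gain relative to DMSO for an ERRa-Gal4 chimeric receptor, read as reporter mRNA by RT-PCR/capillary electrophoresis. Human HepG2 liver cells, transient multiplex reporter transfection, 24 h chemical exposure.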

Measured: AC50

Chain of Oxysterols receptor LXR-beta (Homo sapiens) (P55055 whole entry, looked up, the tested form may be a part): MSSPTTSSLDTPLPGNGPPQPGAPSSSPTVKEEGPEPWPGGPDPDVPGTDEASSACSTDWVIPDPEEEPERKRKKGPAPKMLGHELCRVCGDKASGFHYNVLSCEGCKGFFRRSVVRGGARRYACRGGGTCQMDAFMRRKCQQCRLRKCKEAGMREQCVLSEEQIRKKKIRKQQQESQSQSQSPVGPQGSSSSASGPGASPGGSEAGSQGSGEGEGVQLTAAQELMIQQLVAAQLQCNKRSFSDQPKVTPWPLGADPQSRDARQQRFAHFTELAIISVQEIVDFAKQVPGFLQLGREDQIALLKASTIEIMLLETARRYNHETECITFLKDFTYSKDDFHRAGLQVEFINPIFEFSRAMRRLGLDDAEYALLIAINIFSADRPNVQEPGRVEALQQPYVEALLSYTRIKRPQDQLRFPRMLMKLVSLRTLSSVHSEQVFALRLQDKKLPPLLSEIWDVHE
Chain of Hepatocyte nuclear factor 4-alpha (Homo sapiens) (P41235 whole entry, looked up, the tested form may be a part): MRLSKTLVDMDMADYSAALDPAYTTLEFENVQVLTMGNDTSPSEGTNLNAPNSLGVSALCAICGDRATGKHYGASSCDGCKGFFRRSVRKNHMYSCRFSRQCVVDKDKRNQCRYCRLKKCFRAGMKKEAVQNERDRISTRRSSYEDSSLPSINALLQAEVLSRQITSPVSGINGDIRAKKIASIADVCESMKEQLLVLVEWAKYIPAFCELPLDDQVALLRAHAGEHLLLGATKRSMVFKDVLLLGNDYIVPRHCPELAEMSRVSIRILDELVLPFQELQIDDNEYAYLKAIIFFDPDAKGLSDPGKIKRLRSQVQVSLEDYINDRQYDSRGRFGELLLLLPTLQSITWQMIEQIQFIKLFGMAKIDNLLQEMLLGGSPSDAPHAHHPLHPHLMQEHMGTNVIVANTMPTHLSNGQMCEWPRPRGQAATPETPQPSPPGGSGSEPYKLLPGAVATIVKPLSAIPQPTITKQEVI
Chain of Transcriptional activator Myb (Homo sapiens) (P10242 whole entry, looked up): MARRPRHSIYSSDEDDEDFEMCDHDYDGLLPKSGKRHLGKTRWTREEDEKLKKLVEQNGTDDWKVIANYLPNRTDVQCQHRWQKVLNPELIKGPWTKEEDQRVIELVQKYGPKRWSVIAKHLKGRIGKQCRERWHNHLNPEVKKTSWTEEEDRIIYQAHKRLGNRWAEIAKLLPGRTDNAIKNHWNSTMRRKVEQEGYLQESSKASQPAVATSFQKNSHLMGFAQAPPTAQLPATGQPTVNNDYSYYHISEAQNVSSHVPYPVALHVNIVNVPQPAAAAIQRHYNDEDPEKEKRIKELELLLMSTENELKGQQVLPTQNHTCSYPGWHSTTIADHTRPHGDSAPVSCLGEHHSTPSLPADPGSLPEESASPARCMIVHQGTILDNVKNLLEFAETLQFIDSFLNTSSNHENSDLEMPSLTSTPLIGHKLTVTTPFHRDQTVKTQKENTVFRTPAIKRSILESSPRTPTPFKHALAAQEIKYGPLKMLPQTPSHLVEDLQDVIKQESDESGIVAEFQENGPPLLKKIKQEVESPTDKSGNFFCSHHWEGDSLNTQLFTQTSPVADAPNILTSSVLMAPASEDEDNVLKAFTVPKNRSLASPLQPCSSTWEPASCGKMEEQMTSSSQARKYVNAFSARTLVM
Chain of Estrogen receptor (Homo sapiens) (P03372 whole entry, looked up, the tested form may be a part): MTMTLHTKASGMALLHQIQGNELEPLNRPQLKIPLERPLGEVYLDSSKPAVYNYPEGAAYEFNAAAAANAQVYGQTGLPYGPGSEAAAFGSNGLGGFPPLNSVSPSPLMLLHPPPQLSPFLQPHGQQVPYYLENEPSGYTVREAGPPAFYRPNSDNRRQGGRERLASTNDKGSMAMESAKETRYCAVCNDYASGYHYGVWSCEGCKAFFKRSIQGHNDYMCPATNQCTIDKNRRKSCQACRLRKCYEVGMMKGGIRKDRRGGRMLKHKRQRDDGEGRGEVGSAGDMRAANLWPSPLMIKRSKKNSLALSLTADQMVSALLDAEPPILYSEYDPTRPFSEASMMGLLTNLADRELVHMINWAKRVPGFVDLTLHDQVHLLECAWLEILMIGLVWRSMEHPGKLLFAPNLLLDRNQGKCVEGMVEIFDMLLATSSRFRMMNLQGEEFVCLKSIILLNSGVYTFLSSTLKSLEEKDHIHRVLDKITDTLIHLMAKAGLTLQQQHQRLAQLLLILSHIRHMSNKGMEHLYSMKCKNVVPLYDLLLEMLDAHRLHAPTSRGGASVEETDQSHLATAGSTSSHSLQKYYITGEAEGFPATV
Chain of Glucocorticoid receptor (Homo sapiens) (P04150 whole entry, looked up, the tested form may be a part): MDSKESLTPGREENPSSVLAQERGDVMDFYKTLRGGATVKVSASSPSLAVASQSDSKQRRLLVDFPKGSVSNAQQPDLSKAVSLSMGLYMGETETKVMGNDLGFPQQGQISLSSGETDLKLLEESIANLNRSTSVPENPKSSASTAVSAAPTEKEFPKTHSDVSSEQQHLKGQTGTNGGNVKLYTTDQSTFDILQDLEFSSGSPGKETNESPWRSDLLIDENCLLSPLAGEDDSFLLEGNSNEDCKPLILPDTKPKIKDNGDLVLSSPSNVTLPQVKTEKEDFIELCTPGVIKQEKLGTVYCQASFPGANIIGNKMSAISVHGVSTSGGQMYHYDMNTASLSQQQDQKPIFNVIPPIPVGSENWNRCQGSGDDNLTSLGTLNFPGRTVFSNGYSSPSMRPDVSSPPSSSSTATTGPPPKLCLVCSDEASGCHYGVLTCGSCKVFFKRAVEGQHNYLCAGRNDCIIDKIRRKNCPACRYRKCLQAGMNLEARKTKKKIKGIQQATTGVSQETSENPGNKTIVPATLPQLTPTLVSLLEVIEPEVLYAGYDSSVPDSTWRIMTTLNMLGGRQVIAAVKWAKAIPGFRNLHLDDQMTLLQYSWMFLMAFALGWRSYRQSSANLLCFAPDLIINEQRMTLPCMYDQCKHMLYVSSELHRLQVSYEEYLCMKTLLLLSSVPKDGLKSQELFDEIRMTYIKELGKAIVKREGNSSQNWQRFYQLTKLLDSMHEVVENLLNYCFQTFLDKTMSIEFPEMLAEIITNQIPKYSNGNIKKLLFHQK
Chain of Bile acid receptor (Homo sapiens) (Q96RI1 whole entry, looked up, the tested form may be a part): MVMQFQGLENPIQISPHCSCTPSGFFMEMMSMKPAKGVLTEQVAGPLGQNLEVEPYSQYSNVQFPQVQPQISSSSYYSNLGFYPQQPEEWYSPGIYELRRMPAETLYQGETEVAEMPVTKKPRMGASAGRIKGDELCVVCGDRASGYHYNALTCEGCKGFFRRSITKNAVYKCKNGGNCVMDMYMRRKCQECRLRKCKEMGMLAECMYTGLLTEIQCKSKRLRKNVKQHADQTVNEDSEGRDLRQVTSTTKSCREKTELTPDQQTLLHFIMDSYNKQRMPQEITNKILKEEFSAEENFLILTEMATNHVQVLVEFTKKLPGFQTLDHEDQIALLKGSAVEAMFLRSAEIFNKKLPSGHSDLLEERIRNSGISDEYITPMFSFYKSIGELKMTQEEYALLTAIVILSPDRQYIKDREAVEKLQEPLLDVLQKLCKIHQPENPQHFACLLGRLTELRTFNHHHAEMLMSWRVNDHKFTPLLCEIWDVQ
Chain of Nuclear respiratory factor 1 (Homo sapiens) (Q16656 whole entry, looked up): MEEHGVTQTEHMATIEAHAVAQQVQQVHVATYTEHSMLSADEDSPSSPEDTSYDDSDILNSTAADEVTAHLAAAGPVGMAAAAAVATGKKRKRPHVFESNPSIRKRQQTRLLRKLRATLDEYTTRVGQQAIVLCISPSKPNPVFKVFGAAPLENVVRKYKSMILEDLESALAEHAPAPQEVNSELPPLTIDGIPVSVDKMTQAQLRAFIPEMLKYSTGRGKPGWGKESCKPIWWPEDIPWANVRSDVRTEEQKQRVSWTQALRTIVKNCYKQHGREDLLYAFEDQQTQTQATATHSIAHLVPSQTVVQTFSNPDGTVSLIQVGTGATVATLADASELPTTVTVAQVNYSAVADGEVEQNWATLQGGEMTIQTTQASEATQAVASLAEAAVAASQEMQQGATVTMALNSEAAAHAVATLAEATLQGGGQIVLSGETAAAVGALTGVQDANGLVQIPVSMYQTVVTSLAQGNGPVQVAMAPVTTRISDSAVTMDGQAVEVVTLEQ
Chain of X-box-binding protein 1 (Homo sapiens) (P17861 whole entry, looked up): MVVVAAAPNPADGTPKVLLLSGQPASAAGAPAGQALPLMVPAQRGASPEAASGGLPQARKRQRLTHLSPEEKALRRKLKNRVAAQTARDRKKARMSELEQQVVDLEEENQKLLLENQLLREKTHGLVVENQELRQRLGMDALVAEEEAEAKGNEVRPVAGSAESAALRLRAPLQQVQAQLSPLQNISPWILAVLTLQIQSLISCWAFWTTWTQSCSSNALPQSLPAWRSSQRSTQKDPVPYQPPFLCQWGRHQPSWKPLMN
Chain of Nuclear receptor subfamily 4 group A member 2 (Homo sapiens) (P43354 whole entry, looked up, the tested form may be a part): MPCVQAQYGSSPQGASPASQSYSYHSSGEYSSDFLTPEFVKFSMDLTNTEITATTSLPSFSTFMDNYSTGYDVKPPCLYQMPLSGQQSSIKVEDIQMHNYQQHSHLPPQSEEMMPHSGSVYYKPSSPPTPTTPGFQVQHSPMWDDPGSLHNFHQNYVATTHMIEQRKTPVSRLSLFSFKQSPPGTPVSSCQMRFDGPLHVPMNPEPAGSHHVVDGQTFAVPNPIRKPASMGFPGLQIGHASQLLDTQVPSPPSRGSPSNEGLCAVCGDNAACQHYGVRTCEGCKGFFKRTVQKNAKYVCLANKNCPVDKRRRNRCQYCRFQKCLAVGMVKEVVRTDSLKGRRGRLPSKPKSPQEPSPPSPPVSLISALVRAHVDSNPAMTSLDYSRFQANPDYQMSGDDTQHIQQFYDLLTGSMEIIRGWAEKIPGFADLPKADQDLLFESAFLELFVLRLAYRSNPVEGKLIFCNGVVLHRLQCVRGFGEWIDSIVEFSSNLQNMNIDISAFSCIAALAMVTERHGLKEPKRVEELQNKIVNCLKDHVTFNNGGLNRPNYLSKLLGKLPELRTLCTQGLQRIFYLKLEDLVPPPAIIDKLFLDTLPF

O=S1(=O)OC(c2ccc(O)cc2)(c2ccc(O)cc2)c2ccccc21
active: [4] 23.2 µM
not listed: [13] | [14] | [15] | [16] | [17] | [18] | [19]
inactive: all other assays above

O=S(=O)(O)c1ccccc1C=Cc1ccc(-c2ccc(C=Cc3ccccc3S(=O)(=O)O)cc2)cc1
inactive: [3] | [4] | [5] | [6] | [13] | [14] | [15] | [10] | [12]
active: [1] 32.4 µM | [2] 57.8 µM

Cc1cc(C)c(C(=O)O)c(C)c1
not listed: [6] | [8] | [10] | [14] | [17] | [18] | [19]
inactive: all other assays above

C#CC1(O)CC[C@H]2[C@@H]3CCC4=CCCC[C@@H]4[C@H]3CC[C@@]21C (stereo not given in full)
active: [1] 16.8 µM | [2] 9.28 µM | [4] 0.00914 µM | [17] 1.46 µM | [7] 1.81 µM
not listed: [9] | [10] | [18] | [19]
inactive: all other assays above

CCc1c(C(=O)O)c(=O)cnn1-c1ccc(Cl)cc1
not listed: [7] | [8] | [9] | [13] | [17] | [19]
inactive: all other assays above

Cn1c(=O)[nH]c2ncn(C)c2c1=O
not listed: [6] | [10] | [13] | [17] | [18] | [19]
inactive: all other assays above

CCCCCCCCCCOC(C)=O
active: [4] 47.2 µM
not listed: [7] | [13] | [14] | [15] | [17] | [18] | [19]
inactive: all other assays above

COc1ccc([C@@H]2CC(=O)c3c(O)cc(O[C@@H]4O[C@H](CO[C@@H]5O[C@@H](C)[C@H](O)[C@@H](O)[C@H]5O)[C@@H](O)[C@H](O)[C@H]4O)cc3O2)cc1OC
inactive: [1] | [2] | [3] | [4] | [5] | [16] | [14] | [9] | [11] | [12]

CC/C=C\CCOC(=O)CCCCC
inactive: [1] | [2] | [3] | [4] | [19] | [5] | [16] | [17] | [11] | [12]

C=CCOCC(O)CCl (stereo not given)
active: [3] 34.8 µM
not listed: [6] | [7] | [8] | [14] | [17] | [18] | [19]
inactive: all other assays above
